# Data published in PubChem BioAssay (NCI).
# Compounds without any hit were thinned out: in the full panel of roughly 83,000, 20% have a hit.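 The test compound was applied at a single concentration to cells in 96-well plates for 48 hours, and percent growth was recorded.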 Values without a mark were called inactive. Calls of active or inactive are those of the source. How the source made its calls: active means growth percent below 10; inactive means the rest.
# What was measured:
# Assay in all cases: NCI-60 one-dose screen, 48 h (100 = growth as untreated, 0 = no growth, -100 = all killed)
# Conditions in all cases: 10 µM unless noted
# RPMI-8226 leukemia = tested on: RPMI-8226 leukemia
# OVCAR-8 ovarian = tested on: OVCAR-8 ovarian
# OVCAR-5 ovarian = tested on: OVCAR-5 ovarian
# OVCAR-4 ovarian = tested on: OVCAR-4 ovarian
# SK-OV-3 ovarian = tested on: SK-OV-3 ovarian
# IGROV1 ovarian = tested on: IGROV1 ovarian
# OVCAR-3 ovarian = tested on: OVCAR-3 ovarian
# HS 578T breast = tested on: HS 578T breast
# NCI/ADR-RES ovarian = tested on: NCI/ADR-RES ovarian
# T-47D breast = tested on: T-47D breast
# BT-549 breast = tested on: BT-549 breast
# MDA-MB-435 melanoma = tested on: MDA-MB-435 melanoma
# SW-620 colon = tested on: SW-620 colon
# MCF7 breast = tested on: MCF7 breast
# HCT-116 colon = tested on: HCT-116 colon
# KM12 colon = tested on: KM12 colon
# HCC-2998 colon = tested on: HCC-2998 colon
SMILES,growth (RPMI-8226 leukemia),growth (OVCAR-8 ovarian),growth (OVCAR-5 ovarian),growth (OVCAR-4 ovarian),growth (SK-OV-3 ovarian),growth (IGROV1 ovarian),growth (OVCAR-3 ovarian),growth (HS 578T breast),growth (NCI/ADR-RES ovarian),growth (T-47D breast),growth (BT-549 breast),growth (MDA-MB-435 melanoma),growth (SW-620 colon),growth (MCF7 breast),growth (HCT-116 colon),growth (KM12 colon),growth (HCC-2998 colon)
Cc1nc(S(=O)(=O)c2ccccc2)c(S(=O)(=O)Cc2ccc([N+](=O)[O-])cc2)o1,82.6%,100%,86.5%,93.1%,99.1%,95.8%,83.9%,87.6%,104%,77%,87.7%,101%,90.9%,74.2%,86.6%,106%,–
S=c1nc(-c2ccccc2)oc(=NC2CCCCC2)n1C1CCCCC1,-8.22% (active),32.2%,86.2%,33.9%,87.7%,-25.9% (active),11.8%,43.1%,32.5%,35.4%,82.4%,67.9%,5.42% (active),12.7%,–,10.7%,73.7%
O=c1ccc(N=Nc2ccccc2)ccc1Cl,25.1%,38.9%,120%,84.6%,93.8%,80.7%,23.7%,92.4%,-4.66% (active),42.4%,135%,40.6%,-3.18% (active),17.6%,–,74.6%,35%
C[N+]1=C(/C=C/c2ccc(O)c3ncccc23)C(C)(C)c2ccccc21,53.6%,53.7%,52.5%,27.7%,23%,46%,83%,49.2%,–,23.7%,81.2%,59.6%,89%,13.7%,10.4%,84.4%,92%
CCCSc1nc2ccc(C)cc2cc1/C=[N+](\[O-])c1ccccc1,17.1%,12.4%,74.3%,55%,75.1%,44.4%,-12% (active),48.6%,7.89% (active),56.6%,–,-24.1% (active),22.7%,21.8%,9.07% (active),25%,98.2%
C#Cc1cccc(NC(=O)c2ccc(NC(=O)C=C)cc2)c1,60.2% [8.25 µM],75.9% [8.25 µM],86.7% [8.25 µM],88.9% [8.25 µM],97% [8.25 µM],70.9% [8.25 µM],70.5% [8.25 µM],94.2% [8.25 µM],73.9% [8.25 µM],55.6% [8.25 µM],–,65.5% [8.25 µM],77.9% [8.25 µM],59% [8.25 µM],57.4% [8.25 µM],96.7% [8.25 µM],101% [8.25 µM]
Fc1cc(-c2nnc3n2NC(=Nc2ccc(Cl)cc2)CS3)c(Cl)cc1Cl,66.9%,94.9%,80.3%,89.9%,89.8%,57.2%,91.6%,89.3%,88.3%,79.2%,94.7%,64.2%,95.7%,86.9%,–,60.5%,75.3%
Cc1nc2ccccc2c(/C=C/c2ccc(Cl)cc2)c1C(=O)/C=C/c1ccc(C(F)(F)F)cc1,-30.7% (active),2.79% (active),-41.6% (active),-91% (active),-79.9% (active),-85.5% (active),-85.8% (active),-17.3% (active),-5.17% (active),-18.2% (active),–,-95.4% (active),-57.5% (active),-29.6% (active),-53.6% (active),-74.1% (active),-81.3% (active)
Cc1cc(O)c(C2=NN(c3ccc(S(N)(=O)=O)cc3)C(/C=C/c3ccccc3)C2)cc1Cl (stereo not given),48.7%,38.6%,51%,34.6%,17%,16%,29.7%,39.2%,29.7%,25.7%,52.4%,47.4%,51.9%,33.8%,–,57.6%,50.5%
O=C(CSc1nc2ccccc2[nH]1)Nc1cccc(Cl)c1,102%,106%,98.7%,95.7%,97.9%,96.2%,102%,91.9%,–,83.4%,103%,102%,95.7%,102%,-54.9% (active),99.5%,103%
